# Key:
# Type in all cases: functional
# Plasmodium falciparum [1] = experiment: GSK_TCMDC: Inhibition of Plasmodium falciparum 3D7 in whole red blood cells, using parasite LDH activity as an index of growth. Test compounds present at 2uM
# Plasmodium falciparum [2] = experiment: GSK_TCMDC: Inhibition of Plasmodium falciparum Dd2 in whole red blood cells, using parasite LDH activity as an index of growth. Test compounds present at 2uM
# HepG2 = experiment: GSK_TCMDC: Percent inhibition of human HepG2 cell line. Test compounds present at 10uM.
SMILES,Inhibition (Plasmodium falciparum [1]),Inhibition (Plasmodium falciparum [2]),Inhibition (HepG2)
O=C(Nc1cccc(C(F)(F)F)c1)Nc1nc2ccc([N+](=O)[O-])cc2s1,100%,76%,81%
CC(=O)Nc1cccc(C(=O)Nc2cccc(-c3ccc(-c4nc5cc(F)ccc5[nH]4)s3)c2)c1,94%,30%,88%
CN(C)CCCOc1ccc(CCCCc2ccc(Cl)cc2C(=O)c2ccccc2)cc1.O=C(O)C(=O)O,92%,8%,8%
O=C(NCC1CCN(Cc2cccc(F)c2)C1)c1cc(-c2cccc(C(F)(F)F)c2)cs1.O=C(O)C(F)(F)F (centres undefined),96%,10%,31%
O=C(Nc1ccc(C(F)(F)F)cc1)N[C@H]1CCN(CCCCCNC(=O)C2CC2c2ccc(Cl)c(Cl)c2)C1 (some centres undefined),96%,0%,41%
COc1cccc(CCNCc2ccc(-c3cccc(CNC4CCCC4)c3)cc2)c1.O=C(O)C(F)(F)F,100%,45%,14%
CC(CNC1CCN(CCn2c(=O)ccc3ccc(F)cc32)CC1)c1ccccc1 (centres undefined),85%,4%,0%
COc1ccc(CNC2Cc3ccccc3C2)cc1-c1ccc(S(=O)(=O)NCCN2CCCC2)c(F)c1.O=C(O)C(F)(F)F,100%,69%,44%
Cn1cc(C2CCN(CCCCNC(=O)c3ccc(-c4ccc(C(F)(F)F)cc4)c(CO)c3)CC2)c2ccccc21,88%,16%,67%
Cc1ccc(NC(=O)c2ccc(CN3CCCN(CC4CCCCC4)CC3)cc2)cc1C.O=C(O)C(F)(F)F,86%,32%,38%
Cc1cc(-c2nc3ccc(CN4CCN(C)CC4)cc3[nH]2)nn1Cc1cc(Cl)ccc1OCc1ccccc1.Cl,100%,52%,3%
Fc1ccc2[nH]c(-c3cccc(-c4ccc(CNCC5CCCO5)cc4)c3)nc2c1.O=C(O)C(F)(F)F (centres undefined),100%,98%,36%
CC1CN(Cc2cccc(-c3ccc(-c4nc5cc(F)ccc5[nH]4)cc3)c2)CC(C)O1.O=C(O)C(F)(F)F (centres undefined),87%,88%,45%
CC(C)(C)c1ccc(CN2CCCCC(NC(=O)c3cc(-c4cccc(F)c4)cs3)C2)cc1.O=C(O)C(F)(F)F (centres undefined),98%,84%,8%
CN(CCN)Cc1cccc(-c2cccc(-c3nc4cc(C(F)(F)F)ccc4[nH]3)c2)c1.O=C(O)C(F)(F)F,99%,98%,22%
CCc1c(CCNCCCCCCNCCc2ccc(OC)c(OC)c2C)ccc(OC)c1OC.Cl,98%,1%,16%
CC1N=C(N)N=C(N)N1OCc1cccc2ccccc12 (centres undefined),93%,4%,66%
CC(C)(C)c1ccc(NC(=O)c2cccc(CN3CCCN(Cc4ccsc4)CC3)c2)cc1.O=C(O)C(F)(F)F,96%,3%,33%
O=C(Nc1ccc2c(c1)CCC2)c1nc(N2CCN(c3ccncc3)CC2)ccc1Cl.O=C(O)C(F)(F)F,100%,97%,55%
Cc1nc(O)c2c(ccc3ccc(CN(C)c4ccc(C(=O)N[C@@H](CCC(=O)O)C(=O)O)cc4)cc32)n1,95%,27%,42%
CCOc1cc(C(=O)N[C@@H](Cc2ccccc2)[C@H](O)CNCc2cccc(OC)c2)cc(N2CCCCS2(=O)=O)c1.Cl,97%,94%,3%
Cc1cc(O)c2c(c1)OC(C)(C)C=C2C1=CCN(Cc2ccccc2)CC1,96%,1%,0%
Oc1c(CN2CCCC(C(F)(F)F)C2)cc(Cl)c2ccccc12 (centres undefined),94%,53%,23%
Nc1ncc(-c2ccc(NC(=O)Nc3cc(C(F)(F)F)ccc3F)cc2)c(N)n1.O=C(O)C(F)(F)F,99%,21%,96%
Clc1ccc(Nc2nc(-c3ccccn3)cs2)nc1,95%,90%,36%
Cc1cc(N2C(N)=NC(N)=NC2(C)C)ccc1Cl.Cl,95%,0%,66%
Nc1cccc(-c2ccc3ccnc(N)c3c2)c1,91%,66%,30%
CCc1nn2c(Nc3ccncc3)cc(C)nc2c1-c1ccccc1,100%,98%,4%

# Source: ChEMBL document CHEMBL1157539, “Thousands of chemical starting points for antimalarial lead identification” (Nature, 2010)
